Our source for the growth values is PubChem BioAssay (NCI).

Structures are written as SMILES. The panel holds about 83,000 compounds, 20% with a hit somewhere; the sample as a whole holds those more often.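 Treatment: one concentration, 48 hours, 96-well format. Scoring: percent growth, with anything below 10 considered active.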 A number with no mark means an inactive call. Calls of active or inactive are those of the source.

Test in all cases: NCI-60 one-dose screen, 48 h (100 = growth as untreated, 0 = no growth, -100 = all killed)
Test [1] concerns NCI-H23 lung. Particulars: 10 µM unless noted.
Test [2] concerns NCI-H226 lung. Particulars: 10 µM unless noted.
Test [3] has as its system NCI-H322M lung. Particulars: 10 µM unless noted.
In test [4] the test system is HOP-62 NSCLC. The conditions noted are these: 10 µM unless noted.
The subject of test [5] is NCI-H460 lung. The conditions noted are these: 10 µM unless noted.
The test system of test [6] is HOP-92 NSCLC. Particulars: 10 µM.
The test system of test [7] is NCI-H522 lung. Particulars: 10 µM unless noted.
Test [8] deals with A549/ATCC NSCLC. The conditions noted are these: 10 µM unless noted.
Test [9] deals with 786-0 renal. The conditions noted are these: 10 µM unless noted.
The subject of test [10] is COLO 205 colon. Particulars: 10 µM unless noted.
Test [11] concerns DU-145 prostate. The conditions noted are these: 10 µM unless noted.
Test [12] relates to K-562 leukemia. Particulars: 10 µM unless noted.
The subject of test [13] is MALME-3M melanoma. The conditions noted are these: 10 µM unless noted.
Test [14] deals with MDA-MB-231 breast. The conditions noted are these: 10 µM unless noted.
Test [15] relates to RXF 393 renal. Particulars: 10 µM unless noted.
In test [16] the test system is SF-268 CNS. The conditions noted are these: 10 µM unless noted.
Test [17] relates to SF-295 CNS. The conditions noted are these: 10 µM unless noted.
Test [18] has as its system SF-539 CNS. Particulars: 10 µM unless noted.
Test [19] has as its system UACC-257 melanoma. Particulars: 10 µM unless noted.

Turning to `O=S(=O)(NCCNc1nccc(-n2cnc3ccccc32)n1)c1ccc(C(F)(F)F)cc1`, the growth in test [1] was 54.5%; in test [2], 62.7%; in [3], 85.3%; in test [4], 66.1%; in [5], 57.8%; in test [6] it was 54.9%. The growth is 38.2% in test [7]; 55.4% in test [8]; 69.6% in [9]; 64.9% in test [10]; 71.8% in [11]; 40.8% in test [12]. Moreover, the growth was 71.4% in test [13]; 64% in test [14]; 38.2% in test [15]; 59.5% in test [16]; 44.7% in [17]; 64.8% in test [18]. The growth in [19] is 36.8%.
Regarding `CN(Cc1ccccc1)S(=O)(=O)/N=C1\NC(=O)NC1=C(Cl)Cl`, the growth in [1] was 66.1%; in [2], 91.7%; in [3], 95.1%; in test [4] it was 40.8%; in test [5], 17.9%; in test [6], 73.7%. Moreover, the growth was -21.5% (active) in test [7]; 99.4% in test [8]; 22.4% in test [9]; -26.1% (active) in [10]; 25.7% in test [11]; 1.09% (active) in test [12]. In addition, the growth in [13] was -19.9% (active); in [14], -2.3% (active); in test [15] it was 55.1%; in test [16], 56.1%; in [17], 98.9%; in test [18], 0.38% (active). Moreover, the growth in [19] was 68.2%.
Turning to `O=S(=O)(Oc1ccc(-c2nnc(Nc3ccccc3)s2)cc1)C(F)(F)C(F)(F)C(F)(F)C(F)(F)C(F)(F)C(F)(F)F`, the growth in test [1] was 100%; in test [2], 99.6%; in test [3] it was 113%; in test [4] it was 103%; in test [5], 103%; in test [6], 101%. Besides, the growth is 95.9% in [7]; 101% in test [8]; 108% in [9]; 104% in test [10]; 107% in test [11]; 94.4% in [12]. Besides, the growth in test [13] is 108%; in [14], 86.9%; in test [15], 102%; in test [16] it was 100%; in [17] it was 105%; in test [18] it was 97.7%. Further, in test [19], the growth is 96.8%.
As for `NS(=O)(=O)c1ccc(-n2cc(CN3CCNCC3)nn2)cc1`, the growth in test [1] was 106%; in test [2], 101%; in test [3], 113%; in test [4], 102%; in test [5], 108%; in test [6], 113%. Further, the growth in test [7] was 98.4%; in test [8], 110%; in test [9], 99.4%; in [10] it was 116%; in [11] it was 111%; in test [12], 95.9%. Further, the growth in test [13] was 112%; in [14], 105%; in test [15], 111%; in test [16], 102%; in [17], 106%; in test [18], 98.7%. Moreover, the growth in [19] is 111%.
For the compound `N#Cc1cccc(CN2CCc3ncn(Cc4ccc(Cl)cc4)c(=O)c3C2)c1`, the growth was 26.2% in test [1]; 30.4% in [2]; 42.9% in [3]; 31.2% in test [4]; 13.5% in test [5]; 30.3% in [6]. Also, the growth in test [7] is 16.6%; in test [8], 24.9%; in [9], 42.8%; in [10], 11.7%; in test [11] it was 26.9%; in test [12], 24.2%. For the same compound, the growth in test [13] is 41.5%; in [14], 26.9%; in test [15], 14.3%; in test [16], 27.2%; in test [17], 8.57% (active); in [18] it was 33.6%. Moreover, the growth in test [19] is 12.3%.
As to `C=C1CC[C@@H]2[C@](C)(CO)[C@H](O)CC[C@@]2(C)[C@@H]1C/C(O)=C1\CCOC1=O`, the growth in [1] was 104%; in test [2], 108%; in test [3] it was 103%; in test [4] it was 102%; in [5], 103%; in test [6] it was 101%. Moreover, the growth was 82.5% in test [7]; 96% in test [8]; 111% in test [9]; 130% in test [10]; 102% in test [11]; 73.1% in [12]. Moreover, the growth was 105% in test [13]; 110% in [14]; 123% in test [15]; 98.8% in test [16]; 103% in test [17]; 108% in test [18]. Besides, in test [19], the growth is 93.1%.
With `Cc1cc2nc(C(Cl)Cl)nc(-c3cccs3)n2n1`, the growth in test [1] is 10.5%; in [2], 86.7%; in test [3], -20.6% (active); in test [4], -2.2% (active); in test [5] it was -39% (active); in [6], -10.8% (active). In addition, the growth in test [7] is 46.8%; in test [8], -23.5% (active); in test [9], 77.5%; in test [10], -44.3% (active); in test [11] it was -26.5% (active); in [12], 35.3%. Moreover, the growth in [13] is 39.7%; in [14] it was 11.2%; in test [15] it was -52.9% (active); in test [16] it was 28.9%; in test [17], -9.21% (active); in test [18] it was 17.5%. The growth in [19] is 33.1%.
Turning to `O=[N+]([O-])c1cc(/C=N/Nc2nc(N/N=C/c3ccc(Cl)c([N+](=O)[O-])c3)nc(N3CCCCC3)n2)ccc1Cl`, the growth in test [1] is 81.8%; in [2] it was 61.4%; in test [3], 71.3%; in [4], 43.7%; in [5], 98.7%; in test [6], 123%. The growth in [7] was 51.9%; in test [8], 111%; in [9], 109%; in test [10], 100%; in test [11] it was 29.6%; in test [12], 31.7%. Moreover, the growth in test [13] is 101%; in test [14] it was 48.3%; in [15], 99.9%; in test [16], 64.9%; in test [17], 93.2%; in [18] it was 36.3%. Also, in [19], the growth is 51.1%.
